# ELG1 DNA repair – qHTS screen for small molecules that inhibit ELG1-dependent DNA repair in human embryonic kidney (HEK293T) cells expressing luciferase-tagged ELG1 | HEK293T ELG1-luciferase reporter, luminescence, 16 h; DNA damage induced by 5-fluorouridine | Potency, µM (doses to about 46.1 µM), inactives show at the top dose activity change, negative = inhibition, actives largely listed as inhibitors | 330,000 compounds, 2.3% hits | AID 504467, 2011; note: % is set by controls: 0 for no effect and ±100 for the full control effect; nearly all actives have a fitted effect of over 55% in size
#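 5-Fluorouridine DNA damage + compound/DMSO, 2,000 cells/well, 16 h, 37 °C/5% CO2. ONE-Glo, 30 min RT, luminescence. Readout = decrease in reporter signal.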
# NPC1 prom act – qHTS Assay for NPC1 Promoter Activators; Huh7 NPC1 promoter luciferase reporter, 24 h; AID 485313, 2010; Potency, µM (highest dose often 9.22 µM), for inactives: at the top dose activation, hits mostly activators; 320,000 compounds, 2.4% hits; note: % of control where 0% means no effect; nearly all actives have a fitted effect of over 60% in size
#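 Huh7 reporter cells (NPC1 promoter driving luciferase) are dosed with compound for 24 h at 37 °C, 5% CO2; luciferase detection reagent is then added and luminescence measured after 10 min at ambient temperature.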
# FLuc modulator – qHTS profiling assay for firefly luciferase inhibitor/activator using purifed enzyme and Km concentrations of substrates (counterscreen for miR-21 project). Luciferin 4-monooxygenase (Photinus pyralis), P08659. purified FLuc, Km substrates, luminescence inhibition. Potency, µM (top dose mostly 57.5 µM), inactives show at the top dose activity change, negative = inhibition, usual class: inhibitors. 360,000 compounds, 6.9% hits;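 note: plate controls were vehicle for no effect and reference inhibitor for full effect; nearly all actives have a fitted effect of over 55% in size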
# Target sequence (P08659 whole entry, looked up): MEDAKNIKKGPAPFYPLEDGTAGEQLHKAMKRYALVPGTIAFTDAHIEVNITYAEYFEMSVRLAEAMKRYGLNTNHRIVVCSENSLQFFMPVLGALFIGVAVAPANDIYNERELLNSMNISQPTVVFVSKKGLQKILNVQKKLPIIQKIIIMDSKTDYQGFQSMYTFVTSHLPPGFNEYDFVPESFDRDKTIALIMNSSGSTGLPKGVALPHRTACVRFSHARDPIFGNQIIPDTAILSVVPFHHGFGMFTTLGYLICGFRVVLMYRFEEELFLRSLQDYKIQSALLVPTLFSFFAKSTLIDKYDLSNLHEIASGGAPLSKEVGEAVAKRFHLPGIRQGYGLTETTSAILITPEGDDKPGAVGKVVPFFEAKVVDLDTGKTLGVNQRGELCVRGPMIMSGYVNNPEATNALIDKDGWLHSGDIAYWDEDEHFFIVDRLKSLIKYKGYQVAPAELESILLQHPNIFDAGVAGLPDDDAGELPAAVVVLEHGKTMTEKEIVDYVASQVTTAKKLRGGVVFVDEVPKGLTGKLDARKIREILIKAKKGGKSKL
#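 Biochemical qHTS of compounds, final roughly 60 µM downward over six points, against 10 nM purified firefly luciferase using Km concentrations of substrates (10 uM D-luciferin, 10 uM ATP) in Tris acetate pH 7.5 buffer; luminescence output.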
# Rab9 prom act – qHTS Assay for Rab9 Promoter Activators; Huh7 Rab9 promoter-luciferase reporter, luminescence, 24 h; 320,000 compounds, 2.8% hits; Potency, µM (doses to about 9.22 µM), for the others: top-dose activation, negative = inhibition, actives largely listed as activators; AID 485297, 2010; note: % of control where 0% means no effect; nearly all actives have a fitted effect of over 60% in size
#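 Quantitative HTS format; Huh7 Rab9-luciferase reporter cells (1500/well) receive compound 2 h post-plating, incubate 24 h at 37 °C, then get luciferase reagent for 10 min before luminescence reading.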
# SMN2 splice enh – qHTS Assay for Enhancers of SMN2 Splice Variant Expression; Potency, µM (series often up to 46.1 µM), for the others: at the highest dose activity change, positive = activation, usual class: activators; 210,000 compounds, 2.8% hits; HEK293 SMN2-luciferase splicing reporter, luminescence, 30-36 h; note: % of control where 0% means no effect; nearly all actives have a fitted effect of over 55% in size
#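 HEK293 cells carry an SMN2 […]–luciferase reporter in which exon 7 inclusion puts luciferase in frame. Cells were plated 10-12 h before compound addition, then incubated 30-36 h at 37C. ONE-Glo luminescence was read; sodium butyrate at 4.5 mM final served as control.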
# ELG1 genotox – qHTS screen for small molecules that induce genotoxicity in human embryonic kidney (HEK293T) cells expressing luciferase-tagged ELG1 | AID 504466, 2011 | 330,000 compounds, 1.3% hits | HEK293T ELG1-luciferase reporter, luminescence, 16 h | Potency, µM (doses to about 46 µM), for the others: top-dose activity change, positive = activation, most hits filed as activators; note: % of control where 0% means no effect; nearly all actives have a fitted effect of over 60% in size
#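 HEK293T cells expressing luciferase-tagged ELG1 were exposed to compound or DMSO vehicle for 16 hr at 37 °C and 5% CO2. Luciferase activity was then measured with ONE-Glo after 30 min at room temperature.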
# Active calls of the source: *; u = inconclusive; x = not tested or not shown; [ ] = remark or other dose. Shown are actives, neighbours in structure and some others; about 9.2% of the full set was active somewhere. Calls come from the whole dose curve; as a rule, active = well fitted curve in the direction sought with a large enough effect; inconclusive = small, poorly fitted or top-dose-only effect, or another doubt; inactive = no such curve, though single readings can be large; an effect the other way counts as inactive or inconclusive. Potency is the fitted concentration of half-maximal effect.
SMILES,ELG1 DNA repair,NPC1 prom act,FLuc modulator,Rab9 prom act,SMN2 splice enh,ELG1 genotox
O=C(Nc1ccc(Br)cc1)C1OCCc2ccccc21 (configuration not stated),27.7%,23.9%,16.9µM*,u,x,1.7%
COc1cc(/C=N/Nc2snc(SC)c2C#N)cc(OC)c1OC,-1.5%,-32.9%,u,-34.2%,-47.7%,-2.2%
O=C(Nc1ccc2ccccc2n1)Nc1ccccc1F,u,u,0.5%,24.1%,x,4.2%
O=C(N/N=C/c1ccc(Cl)cc1Cl)c1ccc2nc[nH]c2c1,u,7.7%,9.53µM*,24.1%,x,18.2%
Cn1c(SCC(=O)Nc2cccc(C(=O)O)c2)nnc1-c1cc2cc(Br)ccc2o1,23.8%,7.4%,2.69µM*,-1.5%,x,0.1%
Cc1nc(-c2cccnc2)sc1CCNS(=O)(=O)c1ccc(F)cc1,x,x,1.0%,x,x,x
O=C(/C=C/c1ccco1)Nc1cccnc1Cl,u,3.98µM*,15.1µM*,3.98µM*,x,u
CC(=O)c1ccc(OC(=O)c2cccs2)cc1,7.1%,5.4%,12µM*,-3.5%,9.6%,-6.5%
COc1c(Cl)cccc1-c1cn2ccccc2n1,u,0.794µM*,0.536µM*,1.26µM*,x,4.11µM*
Fc1ccc(Nc2nc(N/N=C/c3ccco3)nc(N3CCCCC3)n2)cc1,u,-8.1%,26.9µM*,-3.5%,-24.0%,-13.7%
O=C(NCc1ccc(F)cc1)c1c2c(nc3ccccc13)CCC2,u,u,13.5µM*,u,5.2%,14.4%
CC(=O)C[C@H](O)CC(=O)[C@@H]1OC(=O)CCCCCCCCc2ccccc21,1.9%,x,x,x,x,-0.3%
O=C(CSc1nnc(-c2ccco2)n1Cc1ccccc1)OC1CCCCC1,u,u,9.53µM*,3.16µM*,u,u
O=C(CSc1ccc2nc(-c3ccccc3)cn2n1)NCC1CCCO1 (configuration not stated),u,u,19µM*,u,x,9.9%
Cc1ccc(C)c(NC(=O)CN2C(=O)CC(C)S(=O)(=O)c3ccccc32)c1 (configuration not stated),13.6%,-2.1%,0.1%,3.3%,x,2.6%
Cc1cc(NC(=O)c2ccccc2)ncc1NC(=O)c1cccs1,u,3.55µM*,15.1µM*,3.98µM*,11.2µM*,u
O=C(CSc1nnc(-c2ccccc2O)o1)N1CCCCC1,u,23.9%,10.7µM*,25.6%,x,u
CNc1ncc(C(=O)c2ccc(Br)cc2)s1,u,2.82µM*,12µM*,2µM*,15.8µM*,u
COc1ccc(-c2nnc(NC(=O)c3ccco3)s2)cc1,u,3.55µM*,1.51µM*,0.794µM*,x,u
O=C(Nc1nc2c(s1)CCCC2)c1ccc(S(=O)(=O)N2CCCc3ccccc32)cc1,-20.2%,-15.5%,2.0%,-21.4%,-21.2%[1.84 µM],11.4%
COc1ccc(-c2ccc(-c3noc(-c4ccco4)n3)c(OC)n2)cc1,u,24.9%,-14.4%,u,u,17.1%
Cc1cccc(-c2nc(N)nc(N)n2)c1,u,20.6%,u,u,x,u
Nc1c(C(=O)N/N=C/c2cccnc2)oc2nc(-c3ccco3)cc(-c3ccco3)c12,2.91µM*,-0.9%,-9.5%,-5.2%,x,-7.9%
O=c1cc(-c2ccccc2)oc2cc(O)cc(O)c12,x,x,x,x,3.98µM*,x
COc1ccc(C(=S)Nc2ccc(C)cc2)cc1,u,2µM*,2.39µM*,2.82µM*,17.8µM*,29.2%
SMILES,ELG1 DNA repair,NPC1 prom act,FLuc modulator,Rab9 prom act,SMN2 splice enh,ELG1 genotox
CCOc1ccc2nc(N3CCC(C(=O)NC4CCCCC4)CC3)sc2c1,21.4%,24.0%,u,15.1%,x,3.9%
CC(=O)c1cccc(NC(=O)CSc2n[nH]c(-c3ccncc3)n2)c1,14.4%,1.3%,u,-12.3%,x,1.8%
COc1ccc(Nc2nc(CC(C)=O)ns2)cc1,u,u,u,3.16µM*,14.1µM*,u
CC(=O)Nc1nnc(SCC(=O)NC2CC2)s1,10.1%,3.2%,-0.2%,0.8%,x,-0.5%
COc1cc(OC)c(NC(=O)N2CCc3c([nH]c4ccccc34)C2c2ccccc2F)cc1Cl (configuration not stated),x,x,-1.4%,x,x,x
Cc1ccc(NC(=O)CCc2nnc3ccc(NCc4ccco4)nn23)cc1,14.9%,-2.0%,-9.2%,0.3%,x,1.5%[9.26 µM]
COCCn1c(SCC(=O)N2CCc3ccccc3C2)nc2cc(Cl)ccc2c1=O,23.1µM*,0.3%,1.3%,1.2%,-14.8%,-14.6%
COc1cc(C(=O)Oc2ccc(/C=N/NC(=O)c3ccncc3)cc2)cc(OC)c1OC,6.1%,-14.5%,4.9%,-1.2%,x,-3.4%
NNC(=O)c1ccc2ccccc2n1,u,0.6%,-4.6%,0.9%,12.5%,1.2%
Cc1nnc(N2CCN(c3ccccc3F)CC2)c2c1nnn2Cc1ccccc1,x,x,5.3%,x,3.5%,x
O=C(/C=C\Nc1ccc2c(c1)OCO2)c1ccccn1,u,u,0.0757µM*,u,-61.9%,u
COCCCNC(=O)C(=O)C1C(=O)Nc2ccccc21 (configuration not stated),11.9%,-1.0%,6.3%,0.9%,19.5%,0.2%
